In PubChem BioAssay (EPA / NIEHS):
Activity calls are given as the source filed them. Rule for the calls: active = hit-call score of the fitted dose curve at least 0.9, where 1 is the maximum; inactive = score below 0.9.

Legend:
Details in all cases: mRNA level, 48 h; actives raise or lower the signal
[1] = read-out: ATP-citrate lyase (ACLY), ACLY (gene 47); test: LTEA_HepaRG_ACLY: Life Technologies and Expression Analysis (LTEA) Assay for ATP-citrate lyase (ACLY) using HepaRG (AID 2283466)
Procedure, shortened: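 qRT-PCR readout of ACLY transcript after 48 h chemical treatment of HepaRG cells; expression normalized to three housekeeping genes. Eight-point half-log series, highest 100 uM, 0.5% DMSO vehicle. Gain or loss fitted against DMSO baseline.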

[2] = read-out: Alkaline Phosphatase, Placental (ALPP) gene, ALPP (gene 250); test: LTEA_HepaRG_ALPP: Life Technologies and Expression Analysis (LTEA) Assay for Alkaline Phosphatase, Placental (ALPP) gene using HepaRG (AID 2283468)
Procedure, shortened: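 Using human liver HepaRG cells, chemicals are tested in duplicate over 48 h at half-log concentrations topping at 100 uM; phenobarbital 1 mM serves as induction control. ALPP mRNA change by qRT-PCR, bidirectional fit against vehicle.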

[3] = read-out: Bcl-2 (BAD) gene, BAD (gene 572); test: LTEA_HepaRG_BAD: Life Technologies and Expression Analysis (LTEA) Assay for Bcl-2 (BAD) gene using HepaRG (AID 2283469)
Procedure, shortened: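 HepaRG, 48 h exposure, 8-pt half-log curve from 100 uM in 0.5% DMSO, duplicates. Readout: TaqMan qRT-PCR for BAD mRNA, housekeeping-normalised (ACTB/GAPDH/POLR2A); gain or loss fitted against DMSO baseline.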

[4] = read-out: Bcl-2 (BAX) gene, BAX (gene 581); test: LTEA_HepaRG_BAX: Life Technologies and Expression Analysis (LTEA) Assay for Bcl-2 (BAX) gene using HepaRG (AID 2283470)
Procedure, shortened: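 Cells were thawed, plated for 48 h, moved to serum-free induction medium and dosed for 48 h (highest concentration 100 uM, half-log steps, 0.5% DMSO). Total RNA was then analysed for BAX expression by qRT-PCR.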

[5] = read-out: adenosine kinase (ADK) gene, ADK (gene 132); test: LTEA_HepaRG_ADK: Life Technologies and Expression Analysis (LTEA) Assay for adenosine kinase (ADK) gene using HepaRG (AID 2283471)
Procedure, shortened: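 Differentiated HepaRG cells dosed 48 h in serum-free induction medium, 0.5% DMSO vehicle, eight half-log concentrations from 100 uM, in duplicate. ADK mRNA by TaqMan qRT-PCR normalised to ACTB, GAPDH, POLR2A; bidirectional fit versus DMSO.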

[6] = read-out: Alpha-fetoprotein (AFP) gene, AFP (gene 174); test: LTEA_HepaRG_AFP: Life Technologies and Expression Analysis (LTEA) Assay for Alpha-fetoprotein (AFP) gene using HepaRG (AID 2283472)
Procedure, shortened: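 Chemicals were tested on differentiated HepaRG cells for 48 hours at eight concentrations up to 100 uM, with 0.5% DMSO as vehicle. AFP expression was then quantified by qRT-PCR and analyzed for gain or loss relative to DMSO.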

[7] = read-out: BCL2L11 (gene 10018); test: LTEA_HepaRG_BCL2L11: Life Technologies and Expression Analysis (LTEA) Assay for Bcl-2 (BCL2L11) gene using HepaRG (AID 2283473)
Procedure, shortened: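 Human hepatic HepaRG cultures are treated 48 h with test chemicals (maximum 100 uM, 0.5% DMSO vehicle). Expression of BCL2L11 is measured by qRT-PCR against ACTB, GAPDH and POLR2A, with activity in either direction scored relative to vehicle.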

[8] = read-out: Apolipoprotein A-V (APOA5) gene, APOA5 (gene 116519); test: LTEA_HepaRG_APOA5: Life Technologies and Expression Analysis (LTEA) Assay for Apolipoprotein A-V (APOA5) gene using HepaRG (AID 2283474)
Procedure, shortened: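 Concentration-response of APOA5 expression in HepaRG: eight half-log doses to 100 uM, 48 h, qRT-PCR normalized to ACTB/GAPDH/POLR2A, bidirectional fitting with 0.5% DMSO as baseline.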

[9] = read-out: Apoptosis regulator Bcl-2 (Homo sapiens) (UniProt P10415); test: LTEA_HepaRG_BCL2: Life Technologies and Expression Analysis (LTEA) Assay for Bcl-2 gene using HepaRG (AID 2283475)
Procedure, shortened: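 Plated human HepaRG cells are exposed to test chemicals for 48 h across eight concentrations from 100 uM downward in half-log steps (0.5% DMSO). BCL2 expression is then measured by qRT-PCR with housekeeping normalisation and fitted bidirectionally against vehicle.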

[10] = read-out: Bcl-2 (BID) gene, BID (gene 637); test: LTEA_HepaRG_BID: Life Technologies and Expression Analysis (LTEA) Assay for Bcl-2 (BID) gene using HepaRG (AID 2283476)
Procedure, shortened: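 Cells are plated, cultured 48 h, switched to serum-free induction medium, then dosed 48 h (100 uM top, half-log steps, 0.5% DMSO). RNA is isolated and BID expression read by qRT-PCR.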

[11] = read-out: Caspase-3 (Homo sapiens) (UniProt P42574); test: LTEA_HepaRG_CASP3: Life Technologies and Expression Analysis (LTEA) Assay for cysteine-aspartic acid protease (CASP3) using HepaRG (AID 2283477)
Procedure, shortened: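 Transcript-level assay: CASP3 mRNA in human HepaRG after 48 h treatment, eight half-log concentrations from 100 uM in 0.5% DMSO, quantified by qRT-PCR.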

[12] = read-out: Cytochrome P450 (CYP24A1), CYP24A1 (gene 1591); test: LTEA_HepaRG_CYP24A1: Life Technologies and Expression Analysis (LTEA) Assay for Cytochrome P450 (CYP24A1) using HepaRG (AID 2283478)
Procedure, shortened: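 Gene expression of CYP24A1 by TaqMan qRT-PCR in HepaRG after 48 h treatment, highest concentration 100 uM; activity fitted in both directions relative to DMSO vehicle.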

[13] = read-out: Cytochrome P450 (CYP1A2), CYP1A2 (gene 1544); test: LTEA_HepaRG_CYP1A2: Life Technologies and Expression Analysis (LTEA) Assay for Cytochrome P450 (CYP1A2) using HepaRG (AID 2283479)
Procedure, shortened: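 In duplicate wells, HepaRG cultures maintained in 0.5% DMSO were treated 48 h across an 8-point, half-log series topping at 100 uM; phenobarbital (1 mM) served as induction control. Expression was read by qRT-PCR.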

[14] = read-out: cysteine-aspartic acid protease (CASP8), CASP8 (gene 841); test: LTEA_HepaRG_CASP8: Life Technologies and Expression Analysis (LTEA) Assay for cysteine-aspartic acid protease (CASP8) using HepaRG (AID 2283480)
Procedure, shortened: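 qRT-PCR readout of CASP8 mRNA, normalized to three housekeeping genes, after 48 h chemical exposure of HepaRG cells; 8-point half-log series, top 100 uM, 0.5% DMSO vehicle. Bidirectional curve fitting against DMSO baseline.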

[15] = read-out: Cytochrome P450 (CYP2B6), CYP2B6 (gene 1555); test: LTEA_HepaRG_CYP2B6: Life Technologies and Expression Analysis (LTEA) Assay for Cytochrome P450 (CYP2B6) using HepaRG (AID 2283481)
Procedure, shortened: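 Human HepaRG, 48 h dosing, 0.5% DMSO vehicle, top dose 100 uM. CYP2B6 transcript by qRT-PCR, housekeeping-normalized, bidirectional curve fit.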

[16] = read-out: Cytochrome P450 2C19 (Homo sapiens) (UniProt P33261); test: LTEA_HepaRG_CYP2C19: Life Technologies and Expression Analysis (LTEA) Assay for CYP2C19 using HepaRG (AID 2283482)
Procedure, shortened: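 Endpoint: CYP2C19 mRNA change, bidirectional fit vs 0.5% DMSO. Cells: HepaRG, 48 h exposure, eight-point series topping at 100 uM. Quantitation: qRT-PCR normalized to ACTB, GAPDH, POLR2A.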

[17] = read-out: CYP2C8 (gene 1558); test: LTEA_HepaRG_CYP2C8: Life Technologies and Expression Analysis (LTEA) Assay for CYP2C8 using HepaRG (AID 2283483)
Procedure, shortened: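 HepaRG (human liver line), 48 h chemical exposure, 8-pt half-log series from 100 uM, 0.5% DMSO vehicle. Readout: CYP2C8 transcript by qRT-PCR, housekeeping-normalized. Bidirectional fit vs DMSO baseline.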

[18] = read-out: CYP2C9 (gene 1559); test: LTEA_HepaRG_CYP2C9: Life Technologies and Expression Analysis (LTEA) Assay for CYP2C9 using HepaRG (AID 2283484)
Procedure, shortened: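 HepaRG, 48 h dosing, 8-pt half-log series, top 100 uM, 0.5% DMSO vehicle. Read-out: CYP2C9 transcript by TaqMan qRT-PCR, housekeeping-normalized (ACTB/GAPDH/POLR2A). Gain or loss fitted vs DMSO baseline.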

[19] = read-out: CYP2E1 (gene 1571); test: LTEA_HepaRG_CYP2E1: Life Technologies and Expression Analysis (LTEA) Assay for CYP2E1 using HepaRG (AID 2283485)
Procedure, shortened: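 Readout is qRT-PCR of CYP2E1 mRNA, normalized to three housekeeping genes and fitted bidirectionally against 0.5% DMSO. HepaRG cells were dosed 48 h at eight concentrations, highest 100 uM with half-log dilutions.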

[20] = read-out: Peroxisomal acyl-coenzyme A oxidase 1 (ACOX1) gene, ACOX1 (gene 51); test: LTEA_HepaRG_ACOX1: Life Technologies and Expression Analysis (LTEA) Assay for Peroxisomal acyl-coenzyme A oxidase 1 (ACOX1) gene using HepaRG (AID 2283467)
Procedure, shortened: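 HepaRG, 48 h chemical exposure, 8-pt half-log series from 100 uM top, 0.5% DMSO vehicle, duplicates. Readout: ACOX1 mRNA by Fluidigm qRT-PCR, housekeeping-normalized; bidirectional fit vs DMSO baseline.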

Chain of Cytochrome P450 2C19 (Homo sapiens) (P33261 whole entry, looked up): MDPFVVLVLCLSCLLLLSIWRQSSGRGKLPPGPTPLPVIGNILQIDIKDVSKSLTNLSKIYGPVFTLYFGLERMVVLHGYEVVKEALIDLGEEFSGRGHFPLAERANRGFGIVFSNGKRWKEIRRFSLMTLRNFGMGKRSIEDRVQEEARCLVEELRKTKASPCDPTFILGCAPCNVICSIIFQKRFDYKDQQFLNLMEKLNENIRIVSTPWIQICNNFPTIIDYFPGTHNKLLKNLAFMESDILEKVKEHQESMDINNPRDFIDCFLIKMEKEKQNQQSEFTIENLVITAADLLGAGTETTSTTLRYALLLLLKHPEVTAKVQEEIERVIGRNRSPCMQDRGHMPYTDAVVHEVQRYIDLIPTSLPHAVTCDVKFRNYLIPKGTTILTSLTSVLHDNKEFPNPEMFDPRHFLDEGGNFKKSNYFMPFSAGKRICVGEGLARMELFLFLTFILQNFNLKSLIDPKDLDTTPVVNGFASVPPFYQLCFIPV
Chain of Apoptosis regulator Bcl-2 (Homo sapiens) (P10415 whole entry, looked up): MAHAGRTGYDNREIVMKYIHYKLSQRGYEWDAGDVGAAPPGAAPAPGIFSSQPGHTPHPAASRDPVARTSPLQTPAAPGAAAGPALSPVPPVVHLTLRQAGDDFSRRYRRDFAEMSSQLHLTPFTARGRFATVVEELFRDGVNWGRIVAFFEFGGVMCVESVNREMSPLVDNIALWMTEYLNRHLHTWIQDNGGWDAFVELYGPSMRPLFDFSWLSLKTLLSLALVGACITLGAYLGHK
Chain of Caspase-3 (Homo sapiens) (P42574 whole entry, looked up): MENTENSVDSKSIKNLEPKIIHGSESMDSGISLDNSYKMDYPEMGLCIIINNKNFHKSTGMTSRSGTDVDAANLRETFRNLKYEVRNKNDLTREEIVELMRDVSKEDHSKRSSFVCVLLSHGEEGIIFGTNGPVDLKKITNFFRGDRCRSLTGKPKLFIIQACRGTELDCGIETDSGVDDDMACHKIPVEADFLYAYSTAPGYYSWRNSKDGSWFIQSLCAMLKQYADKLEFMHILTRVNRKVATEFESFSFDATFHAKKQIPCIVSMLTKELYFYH

CC(C)COC(=O)c1ccccc1C(=O)OCC(C)C
outcome [1]: inactive | outcome [2]: inactive | outcome [3]: inactive | outcome [4]: inactive | outcome [5]: inactive | outcome [6]: inactive | outcome [7]: inactive | outcome [8]: inactive | outcome [9]: inactive | outcome [10]: inactive | outcome [11]: inactive | outcome [12]: inactive | AC50 [13]: 32.5 µM (active) | outcome [14]: inactive | outcome [15]: inactive | outcome [16]: inactive | outcome [17]: inactive | outcome [18]: inactive | outcome [19]: inactive

Cc1ccc(N)cc1
outcome [1]: inactive | outcome [20]: inactive | outcome [2]: inactive | outcome [3]: inactive | outcome [5]: inactive | outcome [6]: inactive | outcome [7]: inactive | outcome [8]: inactive | outcome [9]: inactive | outcome [10]: inactive | outcome [11]: inactive | outcome [12]: inactive | outcome [13]: inactive | outcome [14]: inactive | AC50 [15]: 16.5 µM (active) | outcome [16]: inactive | outcome [18]: inactive | outcome [19]: inactive

C=CCc1ccc2c(c1)OCO2
outcome [1]: inactive | outcome [20]: inactive | outcome [2]: inactive | outcome [3]: inactive | outcome [4]: inactive | outcome [5]: inactive | outcome [6]: inactive | outcome [7]: inactive | outcome [8]: inactive | outcome [9]: inactive | outcome [10]: inactive | outcome [11]: inactive | outcome [12]: inactive | outcome [14]: inactive | AC50 [15]: 18.4 µM (active) | outcome [16]: inactive | outcome [17]: inactive | outcome [18]: inactive | outcome [19]: inactive

CNC(=O)Oc1cccc2c1OC(C)(C)C2
outcome [1]: inactive | outcome [20]: inactive | outcome [2]: inactive | outcome [3]: inactive | outcome [4]: inactive | outcome [5]: inactive | AC50 [6]: 9.92 µM (active) | outcome [7]: inactive | outcome [8]: inactive | outcome [9]: inactive | outcome [10]: inactive | outcome [11]: inactive | outcome [12]: inactive | outcome [14]: inactive | AC50 [15]: 3.94 µM (active) | AC50 [16]: 17.4 µM (active) | outcome [17]: inactive | outcome [18]: inactive | AC50 [19]: 23.7 µM (active)

CS(=O)(=O)NC(=O)c1cc(Oc2ccc(C(F)(F)F)cc2Cl)ccc1[N+](=O)[O-]
outcome [1]: inactive | outcome [20]: inactive | outcome [2]: inactive | outcome [3]: inactive | outcome [5]: inactive | outcome [6]: inactive | outcome [7]: inactive | outcome [8]: inactive | outcome [9]: inactive | outcome [10]: inactive | outcome [11]: inactive | outcome [14]: inactive | AC50 [15]: 3.63 µM (active) | AC50 [16]: 1.52 µM (active) | AC50 [17]: 1.76 µM (active) | outcome [18]: inactive | AC50 [19]: 9.92 µM (active)

Nc1ccc([N+](=O)[O-])cc1
outcome [1]: inactive | outcome [20]: inactive | outcome [2]: inactive | outcome [3]: inactive | outcome [5]: inactive | outcome [6]: inactive | outcome [7]: inactive | outcome [8]: inactive | outcome [9]: inactive | outcome [10]: inactive | outcome [11]: inactive | outcome [14]: inactive | outcome [15]: inactive | outcome [16]: inactive | outcome [17]: inactive | outcome [18]: inactive | outcome [19]: inactive

CC(C)(C)OOC(C)(C)CCC(C)(C)OOC(C)(C)C
outcome [1]: inactive | outcome [20]: inactive | outcome [2]: inactive | outcome [3]: inactive | outcome [4]: inactive | outcome [5]: inactive | outcome [6]: inactive | outcome [7]: inactive | outcome [8]: inactive | outcome [9]: inactive | outcome [15]: inactive | outcome [16]: inactive | outcome [18]: inactive | outcome [19]: inactive
